Records with an inconclusive call do not appear. Where a call stands in place of a potency, no number is given. Calls of active or inactive are those of the source. Calls come from the whole dose curve; as a rule, active = well fitted inhibition curve with a large enough effect; inconclusive = small, poorly fitted or top-dose-only effect; inactive = flat fitted curve, though single readings scatter.
What was measured:
Experiment in all cases: qHTS profiling for inhibitors of Plasmodium falciparum proliferation (AID 504749); note: nearly all actives have a fitted effect of over 60% in size
Conditions in all cases: P. falciparum in erythrocytes, SYBR Green DNA, 72 h; series mostly up to 28.7 µM
[1] = tested on: CP325
How it was run: (§1)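 Quantitative HTS: compounds pinned into medium, infected erythrocytes added (0.3% parasitemia, 2.5% hematocrit), 72 h culture at 37 C under 5% CO2. Saponin/Triton lysis with SYBR Green I, overnight RT, then fluorescence read.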

[2] = tested on: CP329
How it was run: as §1

[3] = tested on: CP335
How it was run: as §1

[4] = tested on: DFO2036
How it was run: as §1

[5] = tested on: DIV14
How it was run: as §1

[6] = tested on: DIV17
How it was run: as §1

[7] = tested on: DIV30
How it was run: as §1

[8] = tested on: Dd2
How it was run: as §1

[9] = tested on: ECU
How it was run: as §1

[10] = tested on: FAB9
How it was run: as §1

[11] = tested on: GB4
How it was run: as §1

[12] = tested on: HB3
How it was run: as §1

[13] = tested on: ICS
How it was run: as §1

[14] = tested on: JCK
How it was run: as §1

[15] = tested on: N140
How it was run: as §1

[16] = tested on: P93_24
How it was run: as §1

[17] = tested on: P94_40
How it was run: as §1

[18] = tested on: PAD
How it was run: as §1

[19] = tested on: PC15
How it was run: as §1

[20] = tested on: PC26
How it was run: as §1
Potency is the fitted concentration of half-maximal effect.

Compound	Potency [1]	Potency [2]	Potency [3]	Potency [4]	Potency [5]	Potency [6]	Potency [7]	Potency [8]	Potency [9]	Potency [10]	Potency [11]	Potency [12]	Potency [13]	Potency [14]	Potency [15]	Potency [16]	Potency [17]	Potency [18]	Potency [19]	Potency [20]
O=C(/C=C/c1ccccc1)NCCO	inactive	inactive	inactive	inactive	inactive	inactive	inactive	inactive	inactive	inactive	inactive	inactive	inactive	inactive	inactive	inactive	inactive	inactive	inactive	inactive
Nc1ccc(C(=O)O)c(O)c1	inactive	inactive	inactive	inactive	inactive	inactive	inactive	inactive	inactive	inactive	inactive	inactive	inactive	inactive	inactive	inactive	inactive	inactive	inactive	inactive
COc1cc2c3cc1Oc1cc(ccc1O)C[C@@H]1c4c(cc(OC)c(O)c4Oc4ccc(cc4)C[C@@H]3N(C)CC2)CC[N+]1(C)C	inactive	inactive	inactive	inactive	inactive	inactive	inactive	inactive	inactive	inactive	inactive	inactive	inactive	inactive	inactive	inactive	inactive	inactive	inactive	inactive
CCCCCCOc1ccccc1C(N)=O	inactive	inactive	inactive	inactive	inactive	inactive	inactive	inactive	inactive	inactive	inactive	inactive	inactive	inactive	inactive	inactive	inactive	inactive	inactive	inactive
c1ccc2sc(SSc3nc4ccccc4s3)nc2c1	inactive	inactive	inactive	inactive	inactive	inactive	inactive	inactive	inactive	inactive	inactive	inactive	inactive	inactive	inactive	inactive	inactive	inactive	inactive	inactive
CC(C(=O)O)c1ccc2c(c1)[nH]c1ccc(Cl)cc12 (stereo unspecified)	inactive	inactive	inactive	inactive	inactive	inactive	inactive	inactive	inactive	inactive	inactive	inactive	inactive	inactive	inactive	inactive	inactive	inactive	inactive	inactive
Cc1ccccc1CNc1ncnc2c1ncn2C1OC(CO)C(O)C1O (stereo unspecified)	inactive	inactive	inactive	inactive	inactive	inactive	inactive	inactive	inactive	inactive	inactive	inactive	inactive	inactive	inactive	inactive	inactive	inactive	inactive	inactive
CC1(C)[C@@H](O)CC[C@]2(C)[C@H]3C(=O)C=C4[C@@H]5C[C@@](C)(C(=O)O)CC[C@]5(C)CC[C@@]4(C)[C@]3(C)CC[C@@H]12	inactive	inactive	inactive	inactive	inactive	inactive	inactive	inactive	inactive	inactive	inactive	inactive	inactive	inactive	inactive	inactive	inactive	inactive	inactive	inactive
CCOc1ccc2nc(S(N)(=O)=O)sc2c1	inactive	inactive	inactive	inactive	inactive	inactive	inactive	inactive	inactive	inactive	inactive	inactive	inactive	inactive	inactive			inactive		inactive
CCCOC(=O)c1ccc(O)cc1	inactive	inactive	inactive	inactive	inactive	inactive	inactive	inactive	inactive	inactive	inactive	inactive	inactive	inactive	inactive	inactive	inactive	inactive	inactive	inactive
Nc1c(CC(=O)O)cccc1C(=O)c1ccc(Br)cc1	inactive	inactive	inactive	inactive	inactive	inactive	inactive	inactive	inactive	inactive	inactive	inactive	inactive	inactive	inactive	inactive	inactive	inactive	inactive	inactive
CC1(C)C[C@@H]1C(=O)N/C(=C\CCCCSC[C@H](N)C(=O)O)C(=O)O	inactive	inactive	inactive	inactive	inactive	inactive	inactive	inactive	inactive	inactive	inactive	inactive	inactive	inactive	inactive	inactive	inactive	inactive	inactive	inactive
Cc1c(Nc2ncccc2C(=O)O)cccc1C(F)(F)F	inactive	inactive	inactive	inactive	inactive	inactive	inactive	inactive	inactive	inactive	inactive	inactive	inactive	inactive	inactive	inactive	inactive	inactive	inactive	inactive
Cc1ccc(C(=O)c2ccc(CC(=O)O)n2C)cc1	inactive	inactive	inactive	inactive	inactive	inactive	inactive	inactive	inactive	inactive	inactive	inactive	inactive	inactive	inactive	inactive	inactive	inactive	inactive	inactive
[O-][n+]1ccccc1SSc1cccc[n+]1[O-]	953 nM (active)	1350 nM (active)	601 nM (active)	891 nM (active)	757 nM (active)	536 nM (active)	1200 nM (active)	891 nM (active)	1120 nM (active)	1580 nM (active)	757 nM (active)	891 nM (active)	794 nM (active)	4470 nM (active)	708 nM (active)	1000 nM (active)	794 nM (active)	891 nM (active)	2240 nM (active)	1510 nM (active)
C=CCCCCCCCCC(=O)O	inactive	inactive	inactive	inactive	inactive	inactive	inactive	inactive	inactive	inactive	inactive	inactive	inactive	inactive	inactive	inactive	inactive	inactive	inactive	inactive
N=c1ccn2c(n1)O[C@H]1[C@H](O)[C@@H](CO)O[C@H]12	inactive	inactive	inactive	inactive	inactive	inactive	inactive	inactive	inactive	inactive	inactive	inactive	inactive	inactive	inactive	inactive		inactive	inactive	inactive
CN1CCN(c2cc3c(nn2)Oc2ccccc2N3C)CC1	inactive	inactive	inactive	inactive	inactive	inactive	inactive	inactive	inactive	inactive	inactive	inactive	inactive	inactive	inactive	inactive	inactive	inactive	inactive	inactive
CCC1C(=O)OCC1Cc1cncn1C (stereo unspecified)	inactive	inactive	inactive	inactive	inactive	inactive	inactive	inactive	inactive	inactive	inactive	inactive	inactive	inactive	inactive	inactive	inactive	inactive	inactive	inactive
Cc1ccc(O)c(-n2nc3ccccc3n2)c1	inactive	inactive	inactive	inactive	inactive	inactive	inactive	inactive	inactive	inactive	inactive	inactive	inactive	inactive	inactive	inactive	inactive	inactive	inactive	inactive
O=C(O)/C=C/C(O)c1ccc(Cl)cc1 (stereo unspecified)	inactive	inactive	inactive	inactive	inactive	inactive	inactive	inactive	inactive	inactive	inactive	inactive	inactive	inactive	inactive	inactive	inactive	inactive	inactive	inactive
O=C(O)COc1ccc(C(=O)c2cccs2)c(Cl)c1Cl	inactive	inactive	inactive	inactive	inactive	inactive	inactive	inactive	inactive	inactive	inactive	inactive	inactive	inactive	inactive	inactive	inactive	inactive	inactive	inactive
C=CC(N)CCC(=O)O (stereo unspecified)	inactive	inactive	inactive	inactive	inactive	inactive	inactive	inactive	inactive	inactive	inactive	inactive	inactive	inactive	inactive	inactive	inactive	inactive	inactive	inactive
O=C(O)[C@H](CC(=O)N1C[C@H]2CCCC[C@H]2C1)Cc1ccccc1	inactive	inactive	inactive	inactive	inactive	inactive	inactive	inactive	inactive	inactive	inactive	inactive	inactive	inactive	inactive	inactive	inactive	inactive	inactive	inactive
C=CCN1C(=O)C(CC(C)C)NC1=S (stereo unspecified)	inactive	inactive	inactive	inactive	inactive	inactive	inactive	inactive	inactive	inactive	inactive	inactive	inactive	inactive	inactive	inactive	inactive	inactive	inactive	inactive
CC1OC1P(=O)(O)O (stereo unspecified)	inactive	inactive	inactive	inactive	inactive	inactive	inactive	inactive	inactive	inactive	inactive	inactive	inactive	inactive	inactive	inactive	inactive	inactive	inactive	inactive
